Source: PubChem BioAssay AID504332 (National Center for Advancing Translational Sciences (NCATS), 2011)
The campaign covered roughly 350,000 compounds. About 31,000 (8.9%) were called active. Another 15% or so got no clear call; they are omitted. The sample holds actives, similar compounds and a random draw of the others, so the mix is not that of the screen. Calls come from the whole dose curve; as a rule, active = well fitted inhibition curve with a large enough effect; inconclusive = small, poorly fitted or top-dose-only effect; inactive = no such curve, though single readings can be large or run the other way.

Target: Histone-lysine N-methyltransferase EHMT2 (Homo sapiens) (UniProt Q96KQ7)
Assay: qHTS Assay for Inhibitors of Histone Lysine Methyltransferase G9a; note: nearly all actives have a fitted effect of over 75% in size
Settings: G9a H3K9 monomethylation, AlphaScreen, 2 h; series mostly up to 59 µM
How it was run: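 Quantitative HTS format: methyltransferase activity on a biotin-tagged H3K9 peptide is measured by AlphaScreen, using a rabbit anti-monomethyl-H3K9 antibody with streptavidin donor and anti-IgG acceptor beads. Final levels are 20 nM enzyme, 500 nM peptide, 20 uM SAM; 2 h RT.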
% is set by controls: 0 for no effect and ±100 for the full control effect; potency is the fitted concentration of half-maximal effect.

Histone-lysine N-methyltransferase EHMT2 (Homo sapiens), sequence (Q96KQ7 913-1193 limits assumed): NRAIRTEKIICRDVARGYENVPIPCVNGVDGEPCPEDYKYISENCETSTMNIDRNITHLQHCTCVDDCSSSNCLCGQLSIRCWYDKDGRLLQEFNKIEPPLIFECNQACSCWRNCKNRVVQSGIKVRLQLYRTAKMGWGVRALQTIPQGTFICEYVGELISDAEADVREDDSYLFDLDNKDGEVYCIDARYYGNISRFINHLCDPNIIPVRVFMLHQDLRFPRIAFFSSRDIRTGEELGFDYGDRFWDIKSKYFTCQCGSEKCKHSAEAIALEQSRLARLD

Potency, inactive:
CCOc1ccc(CCNC(=O)CCc2nnc3ccc(N4CCCC4)nn23)cc1OCC
Cc1cc(S(=O)(=O)N2CCOCC2)ccc1OCC(=O)Nc1cccc(C(F)(F)F)c1
O=C(NNC(=O)c1ccc(Cl)cc1Cl)c1cccs1
CCOc1ccc(/C=N/Nc2nncc(-c3ccccc3)n2)cc1OC
O=C(CSc1ncc(CO)n1Cc1ccc(F)cc1)NCc1ccco1
CN(C)CCCNC(=S)NCc1ccc(Cl)cc1
CCOc1ccc(S(=O)(=O)NCCC(=O)N2CCCCCCC2)cc1
CCOC(=O)C(C)n1cnc2sc(C)c(C)c2c1=O (configuration not stated)
O=S(=O)(c1ccccc1)c1nc(-c2ccccc2F)oc1NCc1cccnc1
COc1cc(OC)c(NC(=O)Cc2ccc(-n3c(C)nc4cccnc43)cc2)cc1Cl
CC(C)C(C)(C#N)NC(=O)CSc1nncn1-c1ccccc1 (configuration not stated)
CCOC(=O)c1c(C)[nH]c(CCC(=O)Nc2ccc(OC)c(OC)c2)c1C
COc1cccc(NC(=O)CC2C(=O)NCCN2C(=S)Nc2ccc(F)cc2)c1 (configuration not stated)
CC1CCCCC1NC(=O)CCS(=O)(=O)c1ccc2c(c1)NC(=O)CO2 (configuration not stated)
CN(C)c1ccc(/C=C2\NC(=S)N(Cc3ccccc3)C2=O)cc1
CCCOC(=O)c1ccc(N2C(=O)c3ccccc3C2=O)cc1
CCOC(=O)C1CCCN(C(=O)c2ccc(-n3ccc4ccccc43)s2)C1 (configuration not stated)
c1ccc(-c2noc(-c3cccs3)n2)nc1
CCOC(=O)c1c(-c2ccccc2)oc2ccc(OCC(N)=O)cc12
Cc1ccc(NC(=S)NCCc2ccc(Cl)cc2)c(C)c1
Cc1ccc(Nc2c(-c3ccc(C)cc3)nc3cnccn23)cc1
CC1CCCC(NC(=O)c2cc(-c3ccncc3)nc3ccccc23)C1C (configuration not stated)
COc1cc(OC)cc(-c2nnc(N(C)C(=O)c3ccncc3)s2)c1
CN(C(=O)CSc1nnnn1-c1ccccc1)C1CCCCC1
COc1ccc(CCNC(=O)CN(C)S(=O)(=O)c2ccc3nc(C)sc3c2)cc1OC
COc1cc(CN(CC2CCCO2)C(=O)c2ccccc2F)cc(OC)c1OC (configuration not stated)
CCOc1cc(C(=O)Nc2nnc3n2CCS3)cc(OCC)c1OCC
CC(=O)c1cccc(NC(=O)c2cc(C)nn2-c2ccccc2)c1
O=C(C[n+]1ccccc1)N/N=C/c1ccc(O)cc1
CCN(C(=O)CSc1nnnn1-c1ccccc1OC)C1CCS(=O)(=O)C1 (configuration not stated)
O=C(c1ccc(F)cc1)N1CCC(C(=O)N2CCN(S(=O)(=O)c3ccccc3Br)CC2)CC1
CCSc1nc(-c2ccc(OC)cc2)cc(-c2ccc(OC)cc2)c1C#N
CSc1cccc(NC(=O)CN2C(=O)CCc3cc(S(=O)(=O)N4CCCCC4)ccc32)c1
O=C(NCc1ccc2c(c1)CCN2C(=O)c1ccccc1)c1ccccc1
O=C(COc1ccc(Cl)cc1)NCc1nnc(SCC(=O)NCC2CCCO2)o1 (configuration not stated)
COc1ccc(NC(=O)c2ccc3oc(=O)c(S(=O)(=O)c4ccc(F)cc4)cc3c2)c(OC)c1
CC(=O)Nc1c(C)nn(-c2ccccc2)c1N1CCC(C(=O)Nc2cc(Cl)ccc2C)CC1
CCCCOc1ccc(C(=O)N2CC(=O)Nc3ccc(Br)cc3C2c2ccc(F)cc2)cc1 (configuration not stated)
CCCCn1c(SCC(=O)N2CCOCC2)nc2c1c(=O)n(C)c(=O)n2C
CCC1C(=O)NCCN1C(=O)c1ccc2nc(Cc3ccc(OC)cc3)oc2c1 (configuration not stated)
CCn1c(CNC(=O)C23CC4CC(CC(C4)C2)C3)nnc1SCC(=O)Nc1ccc(OC)cc1
COc1ccc(C(C)NC(=O)C23CC4CC(CC(C4)C2)C3)cc1 (configuration not stated)
Cn1c(S(=O)(=O)O)nc2ccccc21
CCOc1ccccc1C(=O)NC1(C(F)(F)F)C(=O)Nc2c1c(=O)[nH]c(=O)n2-c1ccc(F)cc1 (configuration not stated)
COc1ccc(NC(=O)c2cnc(Nc3ccc(C)c(Cl)c3)c3ccccc23)cc1OC
CC1CCN(C2=NC(=O)/C(=C/c3ccc(O)cc3)S2)CC1
Cc1cc(C(=O)Nc2cccc(C(F)(F)F)c2)c2c(C)nn(-c3cccc(F)c3)c2n1
COc1ccnc2c1c(=O)n(Cc1cccc(F)c1)c(=O)n2C
Cn1c(=O)[nH]c(=O)c2c1nc(N1CCN(C(c3ccccc3)c3ccccc3)CC1)n2CCO
C=CCN1C(=O)c2ccc(C(=O)N3CCC(C(=O)OCC)CC3)cc2C1=O
Cc1cccc(-c2nc(SCC(=O)Nc3cc(C)on3)c3c(=O)n(C)c(=O)n(C)c3n2)c1
O=C(N/N=C\C1CC=CCC1)c1ccc(Br)o1 (configuration not stated)
COc1cc(OC)cc(-c2nc3nc(C)c(CCC(=O)Nc4ccc(C)cc4)c(C)n3n2)c1
Cc1ccc(NC(=O)c2csc3c2CCCC3)cc1
Cc1cccc(OP(=O)(Nc2c(C)n(C)n(-c3ccccc3)c2=O)Oc2cccc(C)c2)c1
C=CCn1c(COc2ccccc2)nnc1SCC(=O)NCC(=O)OCC
Cc1cccc(N2CCN(C(=O)c3oc(=O)c4ccccc4c3-c3ccccc3)CC2)c1C
CC1CCN(CCC(=O)Nc2ccccc2)CC1
c1cnc(N2CCN(c3ccc4ccccc4n3)CC2)nc1
O=C(C1CCC(Cn2c(=O)c3sccc3n(Cc3ccccc3F)c2=O)CC1)N1CCCCC1 (configuration not stated)
O=C(CCS(=O)(=O)c1cc(Br)cc2c1N(C(=O)C1CC1)CC2)Nc1ccc(C(F)(F)F)cc1
CCOc1ccccc1N1CCN(C(=S)Nc2ccc(S(N)(=O)=O)cc2)CC1
Cc1ccc2nc(COc3cccc(NC(=O)c4ccccc4Cl)c3)cc(=O)n2c1

Potency, active:
CCOC(CNC(=O)C(=O)NCC(c1ccco1)N1CCN(c2ccc(OC)cc2)CC1)OCC (configuration not stated) 79.4 µM
Cc1ccc(CCCOC(=O)C[N+]2(C)CCCC2)cc1 15.8 µM
CN(C)CCCn1c(-c2ccc(Cl)cc2)csc1=Nc1ccccc1 12.6 µM
Cn1nnc(NC(=S)NC(=O)c2ccccc2)n1 8.91 µM
Cc1cccc(NC(=O)CSc2nnc(NC(=O)CN3CCOCC3)s2)c1 7.08 µM
Cc1cccc(Oc2c([N+](=O)[O-])c(=O)n(C)c3ccccc23)c1 44.7 µM
COc1cc(/C=C(\C#N)c2nc3ccccc3[nH]2)ccc1O 39.8 µM
Cc1ccccc1C(OCCN(C)C)C1CCCCC1 (configuration not stated) 3.16 µM
CCOC(=O)C1=C(CN2CCc3ccccc32)NC(=O)NC1c1cccc([N+](=O)[O-])c1 (configuration not stated) 39.8 µM
Cc1cccc(N2C(=O)SC(SC(=Nc3ccccc3)Nc3ccccc3)C2=O)c1 (configuration not stated) 3.55 µM
Cc1c(CN2CCCCC2)c(O)n(CCO)c(=O)c1C#N 50.1 µM
O=S(=O)(Nc1ccc2nc(-c3ccco3)[nH]c2c1)c1ccccc1 31.6 µM
CC(=O)N(Cc1cc(=O)[nH]c2ccccc12)c1ccc(C)cc1C 31.6 µM
CCN(CC)c1ccc(NC(=O)c2ccc(Cl)nc2)cc1 10 µM
CCC1(C)Cc2c(sc3nc(SC)[nH]c(=O)c23)CO1 (configuration not stated) 44.7 µM
COc1ccc(N2CCN(Cc3nnc(-c4ccccc4)o3)CC2)cc1 35.5 µM
CN(C)CCNC(=O)c1[nH]nc2c1CCc1ccccc1-2 44.7 µM

activity, negative = inhibition, inactive:
O=C(CSc1nc2ccccc2c(=O)n1CCCO)NC1CC1 -11.2% [at 2.33 µM]
CCCCN(C(=O)CCNC(=O)NC12CC3CC(CC(C3)C1)C2)c1c(N)n(CCCC)c(=O)[nH]c1=O -3.13% [at 0.501 µM]
CCOc1ccccc1Nc1ccc2nonc2c1[N+](=O)[O-] -2.07% [at 102 µM]
CCSc1nsc(NC(=O)Nc2ccccc2OC)n1 27.7% [at 102 µM]
Cc1ccc(NC(=O)CSc2nc(=O)n(CCN(C)C)c3c2CCCC3)c(C)c1 6.7% [at 0.501 µM]
COC(=O)c1ccc(NCC(=O)N2CCCCCC2)cc1 55% [at 102 µM]
COc1cccc2[nH]c(C(=O)NCCc3ccccc3)cc12 21.5% [at 102 µM]
CCc1cccc(NC(=O)COC(=O)C2CCN(c3ccc(C(F)(F)F)cn3)CC2)c1 10.8% [at 0.501 µM]
O=C(CNC(=O)c1ccccc1Br)NCCSc1ccc(Br)cc1 -0.242% [at 102 µM]
CC(=O)N1CCSc2ccc(S(=O)(=O)N3CCC(C)CC3)cc21 9.52% [at 102 µM]
Cc1ccccc1OCCC(=O)OCC(=O)NCCc1ccc(S(N)(=O)=O)cc1 -2.83% [at 12.7 µM]
Cc1ccccc1-c1cc(C(=O)NCc2cccs2)n(CC2CC(c3cccnc3)=NO2)n1 (configuration not stated) -0.783% [at 0.501 µM]
COc1ccc(NC(=O)CCN2C(=O)/C(=C/c3ccc4c(c3)OCO4)SC2=S)cc1 7.02% [at 12.7 µM]
CCOc1ccccc1/C=N/Nc1nc2ccccc2o1 15.2% [at 102 µM]
COCCN(Cc1ccccc1)C(=O)Cc1ccc(S(=O)(=O)N2CCOCC2)s1 -3.78% [at 12.7 µM]
O=C(NCCN1CCOCC1)c1cccc(S(=O)(=O)Nc2ccc(F)cc2)c1 8.8% [at 12.7 µM]
N#Cc1cccc(OC(=O)c2ccc3c(=O)n4c(nc3c2)CCC4)c1 -1.34% [at 0.501 µM]
